Screening data deposited in PubChem by The Scripps Research Institute Molecular Screening Center.
Sampled rows, rich in hits. Any-hit rate of the full collection: about 4.1%.
hgDAF-12 ag = H. glycines DAF-12 receptor agonists, primary screen, cell-based, luminescence, HEK293, GAL4 fusion, UAS-luciferase; Nuclear hormone receptor DAF-12 (Heterodera glycines), GAL4 fusion; HEK293 GAL4-hgDAF12 UAS-luciferase reporter, agonist luminescence; normalized to butyrate control; activation, % at 6.8 µM; 370,000 compounds, 1.8% hits;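 active = activation above a cutoff set at the mean of all screened compounds plus 3 SD, cut at about 10% in these data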;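 note: 0% = DMSO wells and 100% = sodium butyrate wells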
hcDAF-12 act = H. contortus DAF-12 nuclear receptor activators, primary screen, cell-based, luminescence, HEK293, lit1-tk-luc reporter; activation, % at 6.8 µM; HEK293 hcDAF-12 lit1-tk-luc reporter; 0% DMSO, 100% Δ7-dafachronic acid; 370,000 compounds, 1.4% hits;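 active = activation above the mean of all tested compounds plus 3 SD, cut at about 5.5% in these data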;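 note: 100% = response to 3 µM Δ7-dafachronic acid high control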
DAX1 inh-1 = DAX1 (NR0B1) inhibitors, primary screen, cell-based, HEK293, Gal4-DAX1, luciferase luminescence | HEK293 Gal4-DAX1 luciferase reporter | inhibition, % at 6.75 µM | 340,000 compounds, 0.99% hits | AID 504766, 2011;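 active = inhibition above the mean over all tested compounds plus 3 SD, cut at about 4.2% in these data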;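 note: 0% = DAX1-transfected cells with DMSO and 100% = empty-vector control cells with DMSO; inhibition shows as a rise in luminescence from relieved DAX1 repression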
Target sequence (P51843 207-470 limits assumed): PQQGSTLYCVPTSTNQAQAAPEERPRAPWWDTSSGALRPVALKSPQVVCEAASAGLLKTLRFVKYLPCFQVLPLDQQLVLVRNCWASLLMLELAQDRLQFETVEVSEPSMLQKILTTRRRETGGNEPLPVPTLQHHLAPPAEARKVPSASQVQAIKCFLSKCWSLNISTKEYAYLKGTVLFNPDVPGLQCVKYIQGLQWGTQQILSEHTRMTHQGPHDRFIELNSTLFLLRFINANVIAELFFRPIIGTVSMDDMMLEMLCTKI
DAX1 inh-2 = DAX1 (NR0B1) inhibitors on StAR promoter, primary screen, cell-based, luminescence, SF-1 (NR5A1), full-length DAX-1. HEK293T StAR-luciferase reporter, SF-1/DAX-1 repression relief. inhibition, % at 6.8 µM. 370,000 compounds, 1.1% hits;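 active = inhibition above the mean over all tested compounds plus 3 SD, cut at about 3.6% in these data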;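 note: 0% = DAX-1 cells with DMSO and 100% = cells lacking DAX-1 with DMSO; higher inhibition means more luminescence from relief of DAX-1 repression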
ssDAF12 agonist = S. stercoralis DAF-12 nuclear receptor activators, primary screen, cell-based, luminescence, HEK293, GRIP1 co-expression, lit1-tk-luc; Nuclear hormone receptor DAF-12 (Strongyloides stercoralis); HEK293 ssDAF-12/GRIP1 lit1-tk-luc reporter; % of 3 µM dafachronic acid response; activation, % at 6.8 µM; 370,000 compounds, 1% hits;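 active = activation above the mean over all tested compounds plus 3 SD, cut at about 0.9% in these data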;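 note: 0% = DMSO-only wells and 100% = 3 µM delta7-dafachronic acid wells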
An asterisk follows results filed as active; . = no result given.

SMILES	hgDAF-12 ag	hcDAF-12 act	DAX1 inh-1	DAX1 inh-2	ssDAF12 agonist
O=C(NCCN1C(=O)C2C3C=CC(C3)C2C1=O)NCc1ccccc1 (centres undefined)	-2	0	2	-2	-2
Cc1ccccc1-c1ccc2c(c1)[C@@H]1C[C@H](N(C)S(=O)(=O)c3ccc(Cl)cc3)[C@H]([C@H](C)O)CN1CC2	1	1	.	1	-1
CC(=O)c1cccc(NC(=S)NCCC2=CCCCC2)c1	2	-2	-1	-1	-2
NC(=O)C1CC(=O)N(c2ccc(OCc3ccc(Cl)cc3)cc2)C1 (centres undefined)	12*	3	1	3	1
Cc1cc(Nc2ccc(F)c(Cl)c2)n2ncnc2n1	2	-3	4.5*	0	-1
O=C(N/N=C/c1c[nH]c2ccccc12)c1cc(Cl)ccc1O	5	3	2	0	1.6*
CCOC(=O)c1cc(NC(=O)c2ccc(C)cc2)c(=O)oc1C(F)(F)F	6	0	-1	0	0
O=C(Nc1ccc(F)cc1)OC1CC2CC1[C@H]1CCCCN1C2 (some centres undefined)	-3	1	.	-1	-1
COc1cc(C(=O)Nc2ccc3c(c2)OCCO3)c(-n2cnnn2)cc1OC	-1	-2	1	1	-1
Fc1ccc(NC(=S)Nc2cccc3ccccc23)cc1	2	5.7*	1	1	0
COc1ccc(C(=O)OCCCN(C)C2CN(Cc3cn(Cc4ccccc4F)nn3)S(=O)(=O)C2)cc1OC (centres undefined)	5	-3	.	-1	-2
COc1ccc2c(c1)CN1C(=O)N(CC(C)C)S(=O)(=O)CC21 (centres undefined)	9	2	.	2	-1
C/C(=C/c1[nH]c(N)[n+](CC2CC2)c1Cc1ccccc1)Cn1[nH]c(=O)n(-c2ccccc2)c1=O	-4	-2	.	-1	-2
CN1CCC(N[C@@H](Cc2ccccc2)C(=O)NCCCc2ccccc2)(C(=O)NCCc2c[nH]c3ccccc23)CC1	2	-1	.	.	-1
Cc1ccccc1Cn1cc(CN2[C@H](C)COc3cc(Br)ccc3S2(=O)=O)nn1	-1	-2	.	1	-1
N/C(=N\OC(=O)COc1ccc(Br)cc1Cl)c1cccnc1	12*	2	1	0	-1
O=C(Nc1nccs1)c1ccc(Br)o1	8	5.8*	2	1	-1
O=C(CCCN1C(=O)c2ccccc2C1=O)Nc1nc2ccccc2[nH]1	6	3	4.8*	1	0
COc1ccc2nc(NC(=O)CSc3nc4ccccc4o3)sc2c1	-1	-1	4.7*	-1	-2
CCOc1cc2c(cc1/C=C/C(=O)O)OC(C)C2 (centres undefined)	-4	-2	4.7*	-1	-1
S=c1nc(-c2ccccc2)oc2c1CCCC2	3	4	2	2	0
CCC(C(=O)Nc1ccccc1N1CCCC1)c1cccc(C)c1 (centres undefined)	2	1	.	-1	-1
CS(=O)(=O)N1CCN(Cc2cc(=O)n3ccsc3n2)CC1	-1	-1	5.2*	0	-2
CC(C)(C)OC(=O)NCc1cc(F)ccc1/C=C/S(=O)(=O)NC1CCCC1	-2	-1	.	-2	-2
CCOC(=O)C(Cc1ccccc1)P(=O)(OCC)OCC (centres undefined)	2	-1	.	.	-2
SMILES	hgDAF-12 ag	hcDAF-12 act	DAX1 inh-1	DAX1 inh-2	ssDAF12 agonist
CCn1ncc(/C=N/NC(=O)c2ccc3c(c2)OCO3)c1C	12*	0	0	-1	-1
c1ccc(-c2ccccc2-c2nc(-c3cccnc3)no2)cc1	-1	-2	0	-1	-1
CCN(CC)c1c2c(nc3ncnn13)CCCC2	-3	1	.	-1	-1
O=C(Nc1ccc(F)cc1F)Nc1ccc(F)cc1F	-3	-2	-2	0	-2
COC(=O)N/N=C/c1c[nH]c2ccccc12	5	6	0	0	1
CCOC(=O)c1sc(-c2ccc(Br)cc2)cc1N	11*	4	2	3	1
O=C(NC1CCCCCCC1)C1CCCN(S(=O)(=O)c2cnc[nH]2)C1 (centres undefined)	0	0	0	0	-1
COc1ccc(CCNC(=O)c2cc3c(C)nn(-c4ccccc4)c3s2)cc1OC	-3	-4	.	-2	-1
Cc1[nH]nc(Nc2ccc(Br)cc2)c1[N+](=O)[O-]	12*	4	5.6*	1	1.3*
Cc1ccc(C)c(NC(=O)C2CCCN2S(=O)(=O)c2cccc3cccnc23)c1 (centres undefined)	2	-3	.	-1	-1
CCOc1ccc2nc(NS(=O)(=O)Cc3ccccc3)sc2c1	3	1	10*	-1	0
NNC(=O)c1nnsc1-c1csnn1	10*	5	4	2	1
O=C(NCCc1c[nH]c2ccccc12)C(=O)NCC1OCCCN1S(=O)(=O)c1cccs1 (centres undefined)	-1	0	0	-1	2.2*
Cc1ccc(C)c(NC(=O)c2cnn3ccccc23)c1	3	-1	0	-1	-2
CSc1nc2ccc(NC(=O)COc3ccccc3F)cc2s1	9	3	-1	3.7*	0
COCC(=O)N1CCN(C(=O)C(=O)c2cccc(C(F)(F)F)c2)CC1	1	0	.	0	-1
C/C(=N\NC(=O)c1nn(C)cc1Br)c1ccncc1	10	1	7.6*	2	-1
Cc1nc2ccc(Br)cc2c2c1CC(CO)O2 (centres undefined)	-1	-1	5.4*	0	-2
COc1ccc(Cc2c(-c3ccc(C)cc3)nc3c(C)cc(Br)cn23)c(C)c1	3	3	.	0	1.1*
COc1ccc(N2C(=O)[C@@H]3[C@H](C2=O)[C@H]2c4ccccc4C=CN2[C@@H]3C(=O)Nc2ccccc2)cc1	2	6.1*	2	0	1
Cc1nn(-c2ccccc2)c(Cl)c1C(=O)N1CCN(C)CC1	2	0	9.1*	-1	-1
COC[C@@H]1CCCN1c1cccc2c1S(=O)(=O)N(C1CC1)CC[C@@H](C)O2	1	-2	.	-1	-1
COc1ccc(N2C(=O)C3C(c4ccc(OC)cc4O)NC(Cc4ccccc4)(C(=O)O)C3C2=O)cc1 (centres undefined)	2	0	7.6*	0	0
O=C(Nc1cc2c(cc1Br)OCCCO2)c1ccccc1	11*	4	3	2	1
Cc1ccc(NC(=S)NC(=O)c2ccccc2)cc1NC(=S)NC(=O)c1ccccc1	10	6.2*	1	1	-1
NNc1nc2c(-c3ccc(F)cc3)nnn2c2ccccc12	10*	6.4*	2	2	1.3*
O=C(Nc1ccc(N=Nc2ccccc2)cc1)c1ccccc1Cl	11*	2	3	3.9*	-1
N#CC1=C(N)Oc2c(O)cc3ccccc3c2C1c1ccsc1 (centres undefined)	0	0	-2	0	6.0*
COc1ccc(C(=O)Nc2nccs2)cc1OC	7	0	2	0	-1
